VACV mCherry inh: qHTS for Stage-Specific Inhibitors of Vaccinia Orthopoxvirus: mCherry Reporter Primary qHTS. Vaccinia virus mCherry reporter infection, fluorescence. Potency, µM (top dose mostly 36.5 µM), actives largely listed as inhibitors. 310,000 compounds, 0.63% hits. AID 720579, 2013; calls by dose curve; tested in A549 cells; also: nearly all actives have a fitted effect of over 35% in size
HCV inh: qHTS Assay for Inhibitors of Hepatitis C Virus (HCV); Huh7.5.1 HCVcc-Cre infection, luciferase reporter, 44 h; Potency, µM (series often up to 41.8 µM), actives largely listed as inhibitors; 340,000 compounds, 3.4% hits; AID 651820, 2012; active = well fitted inhibition curve with a large enough effect; inconclusive = small, poorly fitted or top-dose-only effect, or another doubt; inactive = no such curve, though single readings can be large or run the other way
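Cells (1,000/well) were plated 4 h before compound, then infected with HCVcc-Cre virus (~0.5 moi). After 44 h further culture, infection was read as luciferase luminescence following a 15 min substrate incubation at room temperature.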
HCMV antiviral: qHTS Assay for inhibitors of the human cytomegalovirus (HCMV). HFF cells, HCMV-luciferase reporter, 72 h; stronger effect = lower value. activity change, negative = inhibition, % at 57.5 µM. 410,000 compounds, 4.5% hits; in the data active = activity change below about -60%; inconclusive = no clear call, values can overlap the other calls; inactive = above about -39%
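Two compound doses tested in HFFs infected with HCMV-luciferase, MOI 1 PFU/cell, 72 h at 37C. Lysate luminescence read with OneGlo; data normalized against buffer-only and 10uM Salinomycin inhibitor controls.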
Vaccinia Venus: qHTS for Stage-Specific Inhibitors of Vaccinia Orthopoxvirus: Venus Reporter Primary qHTS. Potency, µM (titrated, usually from 36.5 µM), most hits filed as inhibitors. 330,000 compounds, 0.46% hits. Vaccinia virus Venus reporter expression, fluorescence; calls by dose curve; tested in A549 cells; also: nearly all actives have a fitted effect of over 30% in size
FMDV antiviral: High Throughput Screening for Foot and Mouth Disease Virus Antivirals; FMDV antiviral cell-based qHTS; Potency, µM (highest dose often 57.9 µM), most hits filed as inhibitors; 410,000 compounds, 1.2% hits; AID 1159524, 2015; calls by dose curve; tested in HEK293T cells; also: read-out not given here; nearly all actives have a fitted effect of over 45% in size
Each line names hits and unclear results; the compound was inactive in the other large screens. Compounds with a hit are over-represented: about 7.3% of the library has one in this group of screens.

NC(N)=NC(N)=Nc1ccc(SC(F)(F)F)cc1	HCV inh 11µM
CCOC(=O)c1cccc(NC(=O)c2cc3ccccn3n2)c1	none (no result: HCV inh)
O=C(C[n+]1cccc2cccc(O)c21)c1ccc(Cl)cc1	none (no result: HCV inh, HCMV antiviral, FMDV antiviral)
COc1ccc(NC(=O)Cn2cnc3c(nc4n3CCCCC4)c2=O)c(OC)c1	none (no result: HCV inh)
COc1ccc(C(=O)c2sc3nc(C)cc(-c4cccs4)c3c2N)cc1	VACV mCherry inh inconclusive, HCV inh inconclusive, Vaccinia Venus inconclusive
COc1ccc(/C=N/OCC(=O)N=Nc2c(O)[nH]c3ccc(Br)cc23)cc1OC	none
CCOC(=O)C1(Cc2ccc(OC)cc2)CCN(C(=O)c2sc(C)nc2C)CC1	HCV inh inconclusive, HCMV antiviral inconclusive, Vaccinia Venus inconclusive
Cc1ccc(Nc2nc(NCCO)nc3c2cnn3C)cc1Cl	HCV inh 13µM (no result: VACV mCherry inh, Vaccinia Venus)
COc1ccc2ccccc2c1/C=N/NC(=O)c1cccc([N+](=O)[O-])c1	HCV inh inconclusive, HCMV antiviral -61.9
COc1ccc2[nH]c3c(c2c1)CCN1C(=O)C(CC(=O)NCC24CC5CC(CC(C5)C2)C4)C[C@H](C(=O)N2CCCCC2)[C@@]31C (stereo partly specified)	VACV mCherry inh inconclusive, HCV inh 25.1µM, Vaccinia Venus inconclusive
CC(C)=CCN1CCN(CCC2=C(C)CCCC2(C)C)CC1CCO (stereo unspecified)	HCV inh inconclusive, HCMV antiviral -66 (no result: VACV mCherry inh, Vaccinia Venus)
CCOc1ccccc1C(=O)N1CCN(c2cccc(Cl)c2)CC1	VACV mCherry inh inconclusive, HCMV antiviral -85, Vaccinia Venus inconclusive
COCCN(C(=O)c1cc(-c2ccco2)nc2ccccc12)c1c(N)n(Cc2ccccc2)c(=O)[nH]c1=O	HCMV antiviral -69.1 (no result: VACV mCherry inh, Vaccinia Venus)
O=C(NCCc1ccccn1)C1CC12CCN(C(=O)c1ccccc1Cl)CC2 (stereo unspecified)	none (no result: HCV inh, HCMV antiviral)
O=C(CCl)NCc1cc(-c2ccc(Cl)cc2)no1	VACV mCherry inh 10µM, HCV inh 11.2µM, HCMV antiviral -112.8, Vaccinia Venus inconclusive, FMDV antiviral inconclusive
CCS(=O)(=O)N1CCc2cc(C(=O)N3CCN(c4ccc(OC)cc4)CC3)ccc21	none (no result: HCV inh)
COC(=O)c1cc(NC2(c3ccccc3)C(=O)c3ccccc3C2=O)cc(C(=O)OC)c1	none (no result: HCV inh)
COc1cccc(C(=O)Nc2ccc(Oc3cccc(C(F)(F)F)c3)nc2)c1	HCV inh 7.1µM, HCMV antiviral -74, Vaccinia Venus inconclusive
Cc1cccc(/C=N/NC(=O)c2cc(Br)ccc2O)n1	HCV inh 4µM
CC1CC(C)(C)Nc2ccc(OC(=O)c3ccco3)cc21 (stereo unspecified)	HCMV antiviral -107.4, FMDV antiviral inconclusive (no result: VACV mCherry inh)
CCN(CC)S(=O)(=O)c1ccc(/C=C/C(=O)Nc2cccc(F)c2)cc1	HCV inh 13µM, HCMV antiviral inconclusive, FMDV antiviral inconclusive
COc1cccc(-c2ccc3ncnc(N(C)C)c3c2)c1	none (no result: VACV mCherry inh, HCV inh, HCMV antiviral, Vaccinia Venus)
Cc1cc(NC(=O)CCC(=O)N(Cc2ccco2)C(C(=O)NC2CCCC2)c2ccc(F)cc2)no1 (stereo unspecified)	HCMV antiviral -63
COc1ccccc1C(=O)Nc1ccc(C(=O)OCc2cc(=O)n3c4c(sc3n2)CCCC4)cc1	none (no result: HCV inh)
Cc1ccc(-c2nnc(N3CCN(S(C)(=O)=O)CC3)c3ccccc23)cc1	FMDV antiviral inconclusive
COC(=O)c1ccc(-c2cccc3c2OC(CNC(=O)/C=C/c2ccc(OC)c(OC)c2)C3)nc1 (stereo unspecified)	none (no result: HCV inh, HCMV antiviral)
Nc1c(-c2ccccc2)c(CSc2nc3ccccc3[nH]2)nn1-c1cccc(Cl)c1	VACV mCherry inh inconclusive, HCV inh inconclusive, HCMV antiviral -95, Vaccinia Venus inconclusive, FMDV antiviral inconclusive
O=C(O)CCCN1C(=O)/C(=C\C(Cl)=C\c2ccccc2)SC1=S	HCV inh inconclusive, HCMV antiviral -99.3, FMDV antiviral inconclusive (no result: VACV mCherry inh, Vaccinia Venus)
COc1cc([N+](=O)[O-])ccc1NC(=O)Nc1cccnc1	none (no result: VACV mCherry inh, Vaccinia Venus)
COc1ccccc1CCNC(=O)c1cc(COc2cccc(C(F)(F)F)c2)on1	HCV inh inconclusive, HCMV antiviral active (no result: VACV mCherry inh, Vaccinia Venus)
CN(C(=O)CSc1nnc(COc2ccccc2)o1)c1ccccc1	none (no result: HCV inh)
COc1ccc(C(=O)Cn2c(C)nc([N+](=O)[O-])c2Br)cc1	VACV mCherry inh 3.55µM, HCV inh inconclusive, Vaccinia Venus 7.94µM, FMDV antiviral inconclusive
COc1cc2c(C#CCCO)c(-c3ccc(C#N)cc3)oc(=O)c2cc1OC	none
CCOC(=O)c1cnn(-c2sc(C(=O)OCC)c(C)c2C(=O)OCC)c1N	HCV inh inconclusive, HCMV antiviral -68 (no result: FMDV antiviral)
CCN(CC)CCNC(=O)c1ccc(NC(=O)c2ccc3c(c2)CCC3)cc1	HCV inh 11.2µM (no result: VACV mCherry inh, Vaccinia Venus)
O=C(c1ccc(-c2ccccc2)cc1)c1ccccc1C(=O)N1CCOCC1	none (no result: VACV mCherry inh, Vaccinia Venus)
O=C1CC(c2ccccc2)=Nc2ccccc2N1	none (no result: FMDV antiviral)
CCCn1c(C(O)c2ccc(OC)c(OC)c2)nc2ccccc21 (stereo unspecified)	HCV inh inconclusive, HCMV antiviral -69, FMDV antiviral inconclusive (no result: VACV mCherry inh, Vaccinia Venus)
CC(C)[C@H]1COCCS(=O)(=O)N1Cc1cccc([N+](=O)[O-])c1	VACV mCherry inh inconclusive, Vaccinia Venus 28µM (no result: HCV inh, HCMV antiviral, FMDV antiviral)
O=C(CSc1nnc(NC2CC2)s1)Nc1ccc(N2CCOCC2)cc1	none (no result: VACV mCherry inh, Vaccinia Venus)
Oc1ccc(CN2CCC(Cc3ccccc3)CC2)c2cccnc12	HCV inh inconclusive, HCMV antiviral -101, Vaccinia Venus inconclusive, FMDV antiviral inconclusive
COc1cc(/C=C/C(=O)O)ccc1OS(=O)(=O)c1ccc(C)cc1	none
Cc1cc(C)nc(N/C=C(\C#N)C(=O)c2cccc(CSc3ccccc3)c2)n1	none (no result: HCV inh, HCMV antiviral, FMDV antiviral)
CC(C)(C)OC(=O)C[C@H]1C/C=C\C[C@@H](CC(=O)NCCO)C(=O)N[C@H](Cc2ccccc2)COC1=O	HCMV antiviral -60.8
COc1ccc2c3n([n+]([O-])c2c1)C(C)CN=C3c1ccc(Cl)cc1 (stereo unspecified)	none (no result: VACV mCherry inh, HCV inh, Vaccinia Venus, FMDV antiviral)
O=C(Nc1cccc2ccccc12)c1csc([C@@H]2O[C@H](CO)[C@@H](O)[C@H]2O)n1	none (no result: HCV inh)
Cc1ccc(NC(=O)Cn2c(=O)n(CCC(=O)NCc3ccccc3Cl)c(=O)c3ccccc32)cc1	HCMV antiviral -86.1 (no result: HCV inh)
O=C1CCCN1c1ccc(S(=O)(=O)Nc2ccc3c(c2)OCCO3)cc1	VACV mCherry inh inconclusive, HCV inh inconclusive, HCMV antiviral -81, Vaccinia Venus inconclusive (no result: FMDV antiviral)
COc1cccc(N2CCc3c(C)nc4ccc(Cl)cc4c32)c1	HCV inh inconclusive, Vaccinia Venus inconclusive, FMDV antiviral inconclusive
CCOc1c(Br)cc(CNC2CCCCCCC2)cc1OC	HCV inh 11µM, FMDV antiviral inconclusive (no result: VACV mCherry inh, Vaccinia Venus)
COc1ncc2ncc(=O)n(C[C@H]3CCCO3)c2n1	none (no result: VACV mCherry inh, HCV inh, HCMV antiviral, Vaccinia Venus)
CCCC1CC(C)(c2csc(Nc3ccc(OCC)cc3)n2)OC1=O (stereo unspecified)	HCV inh inconclusive, HCMV antiviral -89 (no result: VACV mCherry inh, Vaccinia Venus)
Cc1cccc(C(=O)NCc2nc(-c3cccc(NC(=O)C4CCCN(C)C4)c3)oc2C)n1 (stereo unspecified)	none (no result: HCV inh, HCMV antiviral)
CC(=O)Nc1ccccc1-c1nc(CNC(=O)c2ccc(F)c(F)c2)c(C)o1	none (no result: HCV inh, HCMV antiviral)
Cc1nnc(NC(=O)CC(NC(=O)C(F)(F)F)c2ccccc2)s1 (stereo unspecified)	none
O=C(Nc1cccc(C(F)(F)F)c1)N1CCC(CN2CCCCCC2)CC1	none (no result: HCV inh)
